Bioassay records (PubChem BioAssay)
Compounds with a hit are over-represented: about 11% of the library has one in this group of screens.
PNC inhibitor: High Content Assay for Compounds that inhibit the Assembly of the Perinucleolar Compartment. PC3M PTB-GFP, PNC prevalence imaging, 16 h; stronger effect = lower value. activity change (PNC), negative = inhibition, % at 10 µM. actives 3.1% (n = 140,000);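 active means readout at or below -70, meaning at least 70% loss of cells showing the perinucleolar compartment, a nuclear body marking cancer cells; inconclusive means readout between -30 and a set limit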;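 further: plate controls were DMSO wells for no effect and camptothecin positive control wells for full effect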
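PC3M cells stably expressing PTB-GFP, 750–1000 cells/well, treated 16 h at 37 °C with compound (23 nl of library stock), in duplicate. After paraformaldehyde fixation and Hoechst stain, imaged at 20x; PNC prevalence scored by image analysis.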
HPGD inh: qHTS Assay for Inhibitors of HPGD (15-Hydroxyprostaglandin Dehydrogenase) | AID 894, 2007 | Potency, µM, for the others: at the top dose activity change, negative = inhibition, actives largely listed as inhibitors | purified HPGD, NADH fluorescence kinetic, PGE2 substrate | actives 4.3% (n = 150,000); further: potency means the concentration at half of the fitted maximal effect
Target sequence (P15428 whole entry, looked up): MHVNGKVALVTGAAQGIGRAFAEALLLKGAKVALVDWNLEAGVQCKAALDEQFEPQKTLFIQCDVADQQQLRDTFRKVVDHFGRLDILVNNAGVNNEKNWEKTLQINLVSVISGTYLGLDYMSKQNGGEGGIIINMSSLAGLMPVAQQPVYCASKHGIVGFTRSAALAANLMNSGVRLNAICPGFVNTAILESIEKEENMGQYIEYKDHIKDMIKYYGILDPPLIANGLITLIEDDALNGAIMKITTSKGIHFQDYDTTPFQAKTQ
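20 nM HPGD preincubated 15 min at room temperature with compound in 50 mM Tris-HCl pH 8, 0.01% Tween 20. Started with 1 mM NAD+ and 30 uM prostaglandin E2; NADH fluorescence (360/450 nm) read 5 times over 30-s intervals, last minus first.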
ALDH1A1 block: qHTS Assay for Inhibitors of Aldehyde Dehydrogenase 1 (ALDH1A1) | Purified ALDH1A1, NADH fluorescence, propionaldehyde substrate | Potency, µM (series often up to 75.3 µM), without a hit: top-dose activity, negative = inhibition, hits mostly inhibitors | actives 7.3% (n = 220,000);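 further: potency means the concentration at half of the fitted maximal effect; plate controls were no enzyme wells and a reference inhibitor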
Numbers without * were called inactive; ? = inconclusive; · = not tested or not shown; [ ] = remark or other dose. Unless noted, the call rests on the fitted dose curve; in most records, active means well fitted inhibition curve with a large enough effect (not every such curve was filed as active); inconclusive means small, poorly fitted or top-dose-only effect, or another doubt; inactive means no such curve, though single readings can be large or run the other way. Unless noted, on the % scale 0 is the no-effect control and ±100 the full control effect.

SMILES | PNC inhibitor | HPGD inh | ALDH1A1 block
CCOC(=O)c1ccc(COc2ccc(C(C)C)cc2)o1 | · | · | -7%
O=C(Cc1ccccc1)NCC(=O)OCC(=O)c1ccc(OC(=O)c2ccccc2)cc1 | 94 | -3% | 7%
COc1cccc(CN(C)C(=O)c2cccnc2SC)c1OC | · | · | 1%
O=C(CSc1nnc(-c2ccncc2)o1)NC1C2CC3CC(C2)CC1C3 (stereo not drawn) | -1 | -15% | -9%
O=C(Cc1ccccc1Cl)Nc1cccnc1 | · | · | -4%
O=C1CCCN1CCCNS(=O)(=O)c1ccc(Br)cc1 | · | · | -6%
COc1ccc(S(=O)(=O)N(CC(=O)Nc2ccc(S(=O)(=O)N3CCOCC3)cc2)Cc2ccc(F)cc2)cc1 | -15 | -7% | ?
COc1cc(Br)cc2cc(C(=O)N3CCN(C(=O)c4ccco4)CC3)c(=O)oc12 | 4 | -19% | ?
O=C(/C=C(\c1ccccc1)n1cncn1)c1ccccc1 | -15 | -2% | ?
O=C(N[C@@H](Cc1ccccc1)C(=O)O)c1c(F)c(F)c(F)c(F)c1F | · | · | 6%
C=CCN(C(=O)CNC(=O)c1cccs1)C(C(=O)NC(C)(C)C)c1ccccc1 (stereo not drawn) | · | · | 10%
O=C(O)/C=C/c1cn(Cc2ccccc2)nc1-c1ccc(Cl)cc1 | · | · | 4%
Cc1ccccc1CSc1nnc(C)c(=O)n1N | · | · | -2%
O=C1c2c([N+](=O)[O-])cc([N+](=O)[O-])cc2S(=O)N1Cc1ccccc1 (stereo not drawn) | · | · | 3.5µM*
CCNC(=S)N1CCc2cc(OC)c(OC)cc2C1COc1ccccc1OC (stereo not drawn) | · | · | -14%
CC(NC(=O)/C=C/c1ccc(Br)cc1)c1ccccc1 (stereo not drawn) | -84* | -14% | -2%
O=C(Cn1c(-c2ccccc2)noc1=O)N1CCC(Cc2ccccc2)CC1 | · | · | 1%
CCOC(=O)C1(C)/C(=N/Nc2cccc(Cl)c2)C(=O)C(=O)N1c1ccccc1 (stereo not drawn) | 21 | 32µM* | ?
COc1ccc(N2C(=O)[C@H]3CCC=C[C@H]3[C@@H]2c2ccccc2Br)cc1 | · | -20% | 7.1µM*
Fc1ccc(-c2nc3c(-c4ccc(Cl)cc4)cnn3cc2CCN2CCOCC2)cc1 | · | · | 12%
Cc1cccc(-n2ncc3c(N4CCCC4)ncnc32)c1 | ? | -6% | ?
COCCn1c(SCc2nc3ccccc3c(=O)[nH]2)nnc1-c1ccncc1 | ? | -14% | 2%
Cc1cc(C(=O)Nc2nnc(C3CCCCC3)s2)no1 | -27 | -10% | ?
C[C@H](O)Cn1cnc2c1c(=O)n(C)c(=O)n2C | · | -5% | 7%[20.9 µM]
COC(=O)c1ccc(C)cc1 | · | -8% | -10%
SMILES | PNC inhibitor | HPGD inh | ALDH1A1 block
Clc1nc(CN2CCOCC2)nc2sc3c(c12)CCC3 | · | · | 7%
Cc1nn(C)cc1/C=N/NC(=O)Cn1nccc1C | -17 | -13% | -1%
C[C@@]12C=CC(=O)C=C1CC[C@H]1[C@H]3CC[C@](O)(C(=O)CO)[C@]3(C)CC(=O)[C@@H]12 | · | -2% | 2%[20.9 µM]
Cc1cc(C)c(S(=O)(=O)/N=C2\C=CC(=O)C(Cl)=C2)c(C)c1 | -14 | 20µM* | ?
CCSc1ccccc1C(=O)N1CCN(c2ccc([N+](=O)[O-])cc2)CC1 | · | · | 14µM*
COC(=O)c1ccc(/C=N/NC(=O)CC(=O)NCc2cccnc2)cc1 | · | · | 7%
O=C(CSc1nnc(-c2cccs2)n1-c1ccccc1)Nc1ccccc1 | -8 | -14% | -1%
CC1(C)Oc2ccccc2OC1(O)c1ccc2ccccc2n1 (stereo not drawn) | -113* | -3% | 13%
NC(=O)CSc1cn(Cc2ccc(F)cc2)c2ccccc12 | · | · | -4%
CC(C)(C)C1CCC2(CC1)NC(=S)N(c1ccccc1)N2 (stereo not drawn) | 169 | 11µM* | ?
COc1ccccc1NC(=O)CC1Nc2ccccc2NC1=O (stereo not drawn) | ? | ? | 28µM*
O=C(COC(=O)Cn1cnc2ccccc21)NCCc1ccccc1 | -83* | -7% | -6%
O=C(Nc1ccc(NC(=O)C2CC2)nc1)c1cccs1 | -107* | -8% | -4%
COc1ccc(CCNC(=O)c2ccc3nc(-c4ccco4)c(-c4ccco4)nc3c2)cc1OC | 18 | ? | 0.32µM*
CCOC(=O)C1CCN(C(=S)NC2CC3C=CC2C3)CC1 (stereo not drawn) | · | · | 0%
COC1=C(N)C(=O)c2nc(-c3nc(C(=O)O)c(C)c(-c4ccc(OC)c(OC)c4O)c3N)ccc2C1=O | -115* | -14% | -9%
O=C(/C=C/c1ccc(Br)cc1)NC1CCCCCC1 | ? | -13% | 5%
O=C(Nc1ccc(Cl)cc1)N(Cc1cccs1)Cc1cccs1 | 26 | -5% | -4%
CCOC(=O)CC(=O)CSc1nc2nc(C)cc(C)n2n1 | ? | 16µM* | 13µM*
